Sm TGR block = blocks Schistosoma mansoni thioredoxin glutathione reductase; Q962Y6; 360,000 compounds, 3% hits; purified TGR, DTNB reduction, TNB absorbance 405 nm; Potency, µM (series often up to 114 µM), for inactives: at the top dose activity change, negative = inhibition, hits mostly inhibitors; further: on the % scale 0 is the no-effect control and ±100 the full control effect; nearly all actives have a fitted effect of over 60% in size
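Kinetic colorimetric format: TGR-catalysed, NADPH-driven DTNB reduction monitored via TNB absorbance. Enzyme dispensed at 20 nM; compound exposure 15 min at room temperature before reaction start.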
SARS PLpro yeast = SARS-CoV PLP inhibition in yeast; S. cerevisiae expressing SARS-CoV PLpro, growth rescue; 330,000 compounds, 0.19% hits; Potency, µM (highest dose often 32.9 µM), inactives show at the top dose activity, positive = growth rescue, hits mostly activators; calls by dose curve; further: 0% is about no effect; nearly all actives have a fitted effect of over 55% in size
Pf growth 48h = P. falciparum growth inhibition at 48 hours (one generation) | P. falciparum luciferase growth in erythrocytes, 48 h | Potency, µM (top dose mostly 28.7 µM), without a hit: at the top dose activity change, negative = inhibition, most hits filed as inhibitors | 310,000 compounds, 5.9% hits; further: on the % scale 0 is the no-effect control and ±100 the full control effect
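First compound was added to culture medium, then infected red cells at 0.1% parasitemia and 2% hematocrit (final). After incubation at 37 C under 5% CO2, luciferase detection reagent was dispensed and light output recorded.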
Pf growth 96h = inhibits malaria parasite growth, 96 h; P. falciparum luciferase reporter growth, 96 h; Potency, µM (doses to about 28.7 µM), for the others: at the top dose activity change, negative = inhibition, hits mostly inhibitors; 320,000 compounds, 6.9% hits; AID 504834; further: on the % scale 0 is the no-effect control and ±100 the full control effect
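Readout is luminescence from an integrated firefly luciferase in P. falciparum. Red cells, 2% hematocrit and 0.05% parasitemia final, were cultured with compound through two parasite generations (96 hours) at 37 C, 5% CO2.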
Active calls of the source: *; ? = inconclusive; nt = no result shown. Shown are actives, neighbours in structure and some others; about 12% of the full set was active somewhere. Unless noted, the call rests on the fitted dose curve; in most records, active means well fitted curve in the direction sought with a large enough effect; inconclusive means small, poorly fitted or top-dose-only effect, or another doubt; inactive means no such curve, though single readings can be large; an effect the other way counts as inactive or inconclusive. Potency means the concentration at half of the fitted maximal effect.

SMILES | Sm TGR block | SARS PLpro yeast | Pf growth 48h | Pf growth 96h
O=C(O)c1ccc(COc2ccc3ccccc3c2/C=C2/NC(=O)N(Cc3ccc(F)cc3)C2=O)cc1 | nt | 1.1% | 8.28µM* | 31.8%
CCCCCCCCOC(=O)C1=C(C)Nc2nnnn2C1c1cccs1 (stereo not drawn) | 3.3% | -37.8% | nt | nt
O=C(Nc1ccc2oc(-c3cccnc3)nc2c1)c1ccc([N+](=O)[O-])o1 | nt | -1.1% | ? | ?
COc1ccc(C(=O)NC(=S)Nc2ccc(N3CCOCC3)cc2)cc1Cl | 20µM* | 28.1% | -7.3% | 76.8%
CN(C)c1ccc(CNC(=O)C2CCCN(S(=O)(=O)c3ccc4c(ccn4C)c3)C2)cc1 (stereo not drawn) | 1.1% | nt | nt | nt
Cc1nn(-c2ccccc2)c2nc(-c3ccccc3)cc(C(=O)N3CCOCC3)c12 | 13.1% | -8.6% | -18.9% | 2.08µM*
Fc1ccc(C2CC(c3cccs3)=NN2c2ccccc2)cc1 (stereo not drawn) | -26.8% | 12.2% | ? | -8.7%
CCc1ccc(CNCCc2c[nH]c3ccccc23)cc1 | -20.7% | 3.5% | 2.9% | 7.38µM*
Cc1cc(C)n(-c2ccc(NC(=O)C3CCCCN3C(=O)c3sccc3C)cc2)n1 (stereo not drawn) | 2.3% | 3.2% | -11.3% | 14.7µM*
COc1ccc(C2CC(c3cccs3)=NN2C(=O)CSc2nnnn2C)cc1OC (stereo not drawn) | 3.2% | 0.3% | ? | 11.7µM*
O=C(O)COc1ccccc1C=NNC(=O)c1ccccc1NS(=O)(=O)c1cccs1 | nt | -6.6% | nt | nt
CC(C)(C)NC(=O)C(c1cccs1)N(Cc1cccs1)C(=O)c1ccc(CN2CCOCC2)o1 (stereo not drawn) | -14.5% | 1.2% | -19.2% | -15.6%
CCN(CC)CCNC(=O)C1CCN(c2nn3cc(-c4ccc(F)cc4)nc3s2)CC1 | 4.6% | nt | nt | nt
COc1ccc(NC(=O)C2CC(c3cccc(Br)c3)=NO2)cc1OC (stereo not drawn) | -3.6% | 1.6% | -0.7% | 10.4µM*
O=c1n(CC2CO2)c(=O)n(CC2CO2)c(=O)n1CC1CO1 (stereo not drawn) | nt | nt | 9.53µM* | 6.01µM*
Cc1ccc2nc(/N=C(\N)NC(=O)N3c4ccccc4Sc4ccccc43)nc(C)c2c1 | 4.3% | -14.9% | -17.6% | 353.8%
COc1cc(SC#N)ccc1N=Cc1c(C)[nH]n(-c2ccc(Cl)cc2)c1=O | 3.3% | -6.8% | 2.08µM* | 2.08µM*
COc1ccc(NC(=O)c2ncn(-c3ccccc3)n2)cc1Cl | -0.8% | nt | nt | nt
COc1ccc(NC(=O)[C@@H](NS(=O)(=O)c2cccc(Cl)c2)C(C)C)cc1S(=O)(=O)N1CCOCC1 | nt | 1.1% | nt | nt
CC(C)CCOP(N)(=O)Oc1ccccc1 (stereo not drawn) | -8.4% | 10.2% | -22.9% | 2.08µM*
Cc1cccc(N2CCN(c3nc4ccccc4c4nnc(C)n34)CC2)c1C | 7.1% | nt | nt | nt
Cc1cccc(Oc2nc3c(C)cccn3c(=O)c2/C=C(\C#N)c2nc3ccccc3s2)c1 | -2.9% | nt | nt | nt
CNC(C(=O)c1ccccc1)C(OC(C)=O)c1cccc([N+](=O)[O-])c1 (stereo not drawn) | -1.3% | -0.8% | ? | 2.94µM*
Cc1ccc2c(CC(=O)Nc3ccc(F)c(S(=O)(=O)N4CCOCC4)c3)coc2c1 | 2.6% | -6.2% | ? | ?
O=c1cc(CN2CCCc3ccccc32)nc2sccn12 | 28.2µM* | 3.6% | -18.1% | 11.2%
SMILES | Sm TGR block | SARS PLpro yeast | Pf growth 48h | Pf growth 96h
CCOC(=O)c1ccc(S(=O)(=O)N2CCN(C(=O)c3cc4ccccc4o3)CC2)cc1 | 2.9% | -1.9% | 9.28µM* | ?
COc1cccc(Oc2cn[nH]c2-c2ccc(OC)cc2O)c1 | -24.9% | -42.2% | 8.28µM* | nt
Cc1ccc(C(=O)N[C@H](C(=O)OCC(=O)NC2CCS(=O)(=O)C2)C(C)C)cc1 (stereo partly drawn) | 10.1% | 5.9% | 17.3% | 34.9%
Cc1ccc(S(=O)(=O)N2CCC(C(=O)N3CCC[C@H]3C(=O)NCc3ccco3)CC2)cc1 | ? | 2.0% | 11.7µM* | 13.1µM*
COc1cc(N2CCCC2)c(OC)cc1/C=C(/C#N)c1ccc(Br)cc1 | -2.1% | -2.1% | nt | ?
CC(C)(C)NC(=O)CSc1nc2ccc(Nc3nc(N4CCOCC4)nc(N4CCOCC4)n3)cc2s1 | nt | -0.4% | 7.38µM* | ?
COc1cc(C2C3=C(CCCC3=O)Nc3ccc4ncccc4c32)ccc1O (stereo not drawn) | -8.3% | -0.3% | -11.9% | 29.3%
CCC(C)C1O[C@]2(C=CC1C)CC1CC(C/C=C(\C)[C@H](OC3CC(OC)C(O[C@H]4CC(OC)[C@@H](O)C(C)O4)C(C)O3)[C@@H](C)/C=C/C=C3\COC4C(O)C(C)=C[C@H](C(=O)O1)[C@@]34O)O2 (stereo partly drawn) | nt | nt | 15.1µM* | 13.5µM*
CC1CCCCN1S(=O)(=O)c1ccc(S(=O)(=O)N(Cc2ccccc2)Cc2ccco2)cc1 (stereo not drawn) | ? | -5.0% | 10.4µM* | 10.4µM*
Cc1cc(C)c(NC(=O)c2cc(C)nc3c2c(C)nn3-c2cccc(F)c2)c(C)c1 | 8.1% | nt | nt | nt
Cc1nc(NC(=O)CN2CCN(c3cccc(Cl)c3)CC2)sc1C(=O)N(C)C | -6.2% | -10.7% | 18.6% | ?
COc1ccc(/C=C2\SC(=S)N(CCCC(=O)N3CCOCC3)C2=O)cc1OC | 8.4% | 0.6% | -28.4% | 0.0%
Cc1ccc(OCc2cc(C(=O)NC(C)Cc3cccc(C)n3)no2)cn1 (stereo not drawn) | 0.0% | -2.1% | -2.0% | 42.7%
O=C(Nc1ccc(C(F)(F)F)cc1)C1(c2cccs2)CCOCC1 | 7.4% | nt | nt | nt
COc1cc(N2CCCC2)c(OC)cc1/C=C(/C#N)c1ccc(F)cc1 | -1.3% | -5.9% | 10.4µM* | -26.3%
COc1ccccc1C(=O)Nc1c(C(=O)N2CCN(c3ccccc3F)CC2)oc2ccccc12 | 0.0% | nt | nt | nt
CCc1ccc(N2C(=O)CC(N3CCN(c4ccccn4)CC3)C2=O)cc1 (stereo not drawn) | 22.4µM* | -5.1% | 1.7% | 5.7%
N#C/C(=C\Nc1ccccc1O)c1nc2ccccc2o1 | -19.4% | -87.2% | 1.65µM* | 10.4µM*
CCc1ccc([C@@H]2CC=C(C(=O)O)[C@H](c3ccc(F)cc3)N2S(=O)(=O)c2ccc(C)cc2)cc1 | 0.3% | 0.1% | -19.8% | 38.2%
COc1ccccc1C(=O)Nc1ccc2nc3n(c(=O)c2c1)CCCC3 | ? | -2.5% | ? | 0.522µM*
Cc1cc(SCC(=O)NCc2ccc(Cl)cc2)nc(=O)[nH]1 | 6.9% | nt | nt | nt
CC(C)Oc1ccc(C(=O)N2CCN(CCc3ccccn3)CC2)cc1 | 1.3% | nt | nt | nt
COCNc1nc(OCC#N)nc(N(C)C)n1 | -0.9% | -0.3% | 28.7% | ?
O=NNc1nc2ccccc2n1Cc1ccccc1 | -3.1% | 2.9% | ? | 13.1µM*
O=C(c1ccc(OC2CCN(Cc3ccccn3)CC2)cc1)N1CCC[C@H]1CO | ? | 3.8% | -0.6% | 3.7µM*
CC(C)=C1C2CCC1C1C(=O)N(CCc3ccccc3)C(=O)C21 (stereo not drawn) | -11.2% | -9.3% | -10.1% | ?
OC(CN1CCCCC1)Cn1c2ccccc2c2cc(Br)ccc21 (stereo not drawn) | 21.8% | 3.0% | 11.7µM* | 9.28µM*

Screening results deposited in PubChem BioAssay by National Center for Advancing Translational Sciences (NCATS).
